# Source: ChEMBL document CHEMBL1157539, “Thousands of chemical starting points for antimalarial lead identification” (Nature, 2010)
# Key:
# Format in all cases: functional
# Plasmodium falciparum [1] = test: GSK_TCMDC: Inhibition of Plasmodium falciparum 3D7 in whole red blood cells, using parasite LDH activity as an index of growth. Test compounds present at 2uM
# Plasmodium falciparum [2] = test: GSK_TCMDC: Inhibition of Plasmodium falciparum Dd2 in whole red blood cells, using parasite LDH activity as an index of growth. Test compounds present at 2uM
# HepG2 = test: GSK_TCMDC: Percent inhibition of human HepG2 cell line. Test compounds present at 10uM.
structure (smiles),measurement,setting,value
Cc1[nH]c(C)c(-c2ccc(-c3ccc(C#N)cc3)nc2)c(=O)c1Br,Inhibition,Plasmodium falciparum [1],97%
same,Inhibition,Plasmodium falciparum [2],87%
same,Inhibition,HepG2,5%
O=C(Nc1ccc(OC2CCN(Cc3ccc(F)cc3)C2)c(Cl)c1)c1ccc(F)cc1.O=C(O)C(F)(F)F (stereo not drawn),Inhibition,Plasmodium falciparum [1],96%
same,Inhibition,Plasmodium falciparum [2],94%
same,Inhibition,HepG2,10%
Cc1cccc2nc(-c3ccc(-c4cccc(CN5CCC(C(N)=O)CC5)c4)s3)[nH]c12.O=C(O)C(F)(F)F,Inhibition,Plasmodium falciparum [1],86%
same,Inhibition,Plasmodium falciparum [2],16%
same,Inhibition,HepG2,1%
O=C(c1cc(C(=O)Nc2ccc(F)cc2)c(=O)n(-c2ccc(F)cc2)c1)c1cc(Cl)ccc1O,Inhibition,Plasmodium falciparum [1],100%
same,Inhibition,Plasmodium falciparum [2],98%
same,Inhibition,HepG2,13%
Brc1ccc(C=NNc2nc3ccccc3[nH]2)cc1,Inhibition,Plasmodium falciparum [1],100%
same,Inhibition,Plasmodium falciparum [2],90%
same,Inhibition,HepG2,0%
O=C(/C=C/c1ccc(Cl)c(Cl)c1)NCCCCCN1CCC(NC(=O)Nc2ccc(Cl)c(C(F)(F)F)c2)CC1,Inhibition,Plasmodium falciparum [1],99%
same,Inhibition,Plasmodium falciparum [2],19%
same,Inhibition,HepG2,76%
CN1CCN(c2ccc(Nc3ccnc4ccc(-c5ccccc5)cc34)cc2)CC1,Inhibition,Plasmodium falciparum [1],100%
same,Inhibition,Plasmodium falciparum [2],100%
same,Inhibition,HepG2,20%
Cc1ccccc1C1CCN(C2CCC(NC(=O)/C=C/c3cc(C(F)(F)F)ccc3F)CC2)CC1 (stereo not drawn),Inhibition,Plasmodium falciparum [1],100%
same,Inhibition,Plasmodium falciparum [2],45%
same,Inhibition,HepG2,56%
CS(=O)(=O)Nc1cccc(-c2cnc3[nH]cc(-c4ccc(CCC(=O)O)cc4)c3c2)c1,Inhibition,Plasmodium falciparum [1],98%
same,Inhibition,Plasmodium falciparum [2],78%
same,Inhibition,HepG2,7%
Cc1[nH]c(CNCCCNc2cc(=O)c3ccccc3[nH]2)c(Br)c1Br,Inhibition,Plasmodium falciparum [1],91%
same,Inhibition,Plasmodium falciparum [2],47%
same,Inhibition,HepG2,0%
O=C(Nc1ccc(-c2ccccc2)cc1)Nc1cccc(Cn2nc(Cl)c(N3CCNCC3)cc2=O)c1.O=C(O)C(F)(F)F,Inhibition,Plasmodium falciparum [1],100%
same,Inhibition,Plasmodium falciparum [2],79%
same,Inhibition,HepG2,15%
O=C(/C=C/c1ccc([N+](=O)[O-])cc1)N1CCC(NS(=O)(=O)c2ccc(Br)cc2)CC1,Inhibition,Plasmodium falciparum [1],93%
same,Inhibition,Plasmodium falciparum [2],5%
same,Inhibition,HepG2,0%
Cc1cccc2nc(-c3ccc(-c4cccc(CN5CCN(c6ccc(C#N)cn6)CC5)c4)s3)[nH]c12.O=C(O)C(F)(F)F,Inhibition,Plasmodium falciparum [1],85%
same,Inhibition,Plasmodium falciparum [2],8%
same,Inhibition,HepG2,37%
CCC(C)OC(=O)C1=C(C)NC2=C(C(=O)CC(c3ccc(OC)c(OC)c3)C2)C1c1ccc(C)o1 (stereo not drawn),Inhibition,Plasmodium falciparum [1],93%
same,Inhibition,Plasmodium falciparum [2],82%
same,Inhibition,HepG2,6%
Cc1nc(-c2ccc(-c3ccc(C(=O)Nc4ccc(Cl)c(N5CCN(C)CC5)c4)cc3)c(C)c2)no1,Inhibition,Plasmodium falciparum [1],100%
same,Inhibition,Plasmodium falciparum [2],47%
same,Inhibition,HepG2,23%
CO/C(=C\C=C\c1cc2cc(Cl)c(Cl)cc2[nH]1)C(=O)NCCCN1CCN(c2cccc(CCO)c2)CC1,Inhibition,Plasmodium falciparum [1],100%
same,Inhibition,Plasmodium falciparum [2],32%
same,Inhibition,HepG2,61%
Cc1cccc(C)c1C1CCN(CCCCNC(=O)c2cc3ccccc3[nH]2)CC1,Inhibition,Plasmodium falciparum [1],90%
same,Inhibition,Plasmodium falciparum [2],18%
same,Inhibition,HepG2,46%
Cc1cc(N[C@@H](Cc2ccccc2)C(=O)NCCc2ccccc2)nc(NCC2CCCCC2)n1.O=C(O)C(F)(F)F,Inhibition,Plasmodium falciparum [1],100%
same,Inhibition,Plasmodium falciparum [2],95%
same,Inhibition,HepG2,24%
CS(=O)(=O)Cc1ccc(Nc2nccc(NC3CCN(c4nccc(C(F)(F)F)n4)CC3)n2)cc1,Inhibition,Plasmodium falciparum [1],88%
same,Inhibition,Plasmodium falciparum [2],23%
same,Inhibition,HepG2,34%
CCNC(C)(C)CN(Cc1ccc(-c2ccc(C(F)(F)F)cc2)cc1)C(=O)Cn1c(SCc2ccc(F)cc2)nc(=O)c2c1CCC2.O=C(O)C(O)C(O)C(=O)O,Inhibition,Plasmodium falciparum [1],95%
same,Inhibition,Plasmodium falciparum [2],94%
same,Inhibition,HepG2,99%
O=C(CCc1c[nH]cn1)Nc1cccc(-c2ccc(-c3nc4cc(F)ccc4[nH]3)s2)c1,Inhibition,Plasmodium falciparum [1],100%
same,Inhibition,Plasmodium falciparum [2],69%
same,Inhibition,HepG2,17%
CCCC(=O)Nc1ccc(OCCCN(Cc2ccccc2OC(F)(F)F)c2ccc(C#N)c(C(F)(F)F)c2)cc1,Inhibition,Plasmodium falciparum [1],94%
same,Inhibition,Plasmodium falciparum [2],95%
same,Inhibition,HepG2,0%
Cc1nnc(-c2ccc3ccccc3c2)c2cn(-c3cccc([N+](=O)[O-])c3)nc12,Inhibition,Plasmodium falciparum [1],91%
same,Inhibition,Plasmodium falciparum [2],67%
same,Inhibition,HepG2,29%
FC(F)(F)c1ccc(CNCC2CCN(Cc3ccc4c(c3)OCO4)CC2)cc1.O=C(O)C(F)(F)F,Inhibition,Plasmodium falciparum [1],80%
same,Inhibition,Plasmodium falciparum [2],12%
same,Inhibition,HepG2,27%
Cc1ccc2nc(-c3ccc(/C=C/C(=O)NC4CCN(Cc5ccccc5)CC4)cc3)[nH]c2c1C,Inhibition,Plasmodium falciparum [1],100%
same,Inhibition,Plasmodium falciparum [2],92%
same,Inhibition,HepG2,22%
CS(=O)(=O)NCCCNCc1ccc(-c2cccc(-c3nc4cc(F)ccc4[nH]3)c2)cc1.O=C(O)C(F)(F)F,Inhibition,Plasmodium falciparum [1],98%
same,Inhibition,Plasmodium falciparum [2],1%
same,Inhibition,HepG2,15%
